# Experimental data from PubChem BioAssay (Tox21).
# Values without a mark were called inactive. Results filed as inconclusive are left out. Where a call stands in place of a potency, no number is given. The source made the active and inactive calls. Unless noted, calls follow the shape of the full dose curve.
# Columns and labels:
# [1] = qHTS assay to identify small molecule agonists of the sonic hedgehog signaling (Shh) pathway (AID 1259368); also: nearly all actives have a fitted effect of over 15% in size; also: potency is read from the fitted curve at half-maximal effect;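 as to activity change: NIH/3T3-derived 3T3Gli1-Luc cells carrying a stable Gli1-driven firefly luciferase reporter; series mostly up to about 92 µM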
# Summary of the method: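 Mouse fibroblast (NIH/3T3) reporter cells with stably integrated Gli1-Luc were treated 24 hr with compound; firefly luciferase luminescence served as the read-out.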
# [2] = qHTS assay to identify small molecule antagonists of the sonic hedgehog signaling (Shh) pathway (AID 1259369); also: nearly all actives have a fitted effect of over 45% in size; also: potency is read from the fitted curve at half-maximal effect
# Summary of the method: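 Conditioned medium drives Shh signalling in 3T3Gli1-Luc cells; compounds in DMSO co-applied, 24hr at 37 C, then luciferase luminescence.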
# [3] = qHTS assay to identify small molecule agonists of the androgen receptor (AR) signaling pathway in the presence of an antagonist - cell viability counter screen (AID 1259379; active = well fitted curve in the direction sought with a large enough effect in the repeat runs; an effect the other way counts as inactive or inconclusive; also: nearly all actives have a fitted effect of over 25% in size; also: potency is read from the fitted curve at half-maximal effect;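 as to activity change, negative = cytotoxicity: MDA-kb2 human breast cancer cells carrying an MMTV luciferase reporter; series mostly up to about 92 µM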)
# Summary of the method: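 A CellTiter-Fluor read-out measured viability of MDA-kb2 reporter cells (MMTV promoter with AR and GR response elements). Treatment: nilutamide 3.0uM final with compounds at 15 concentrations, 16 hr, 37C, 0% CO2.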
# [4] = qHTS assay to identify small molecule agonists of the estrogen receptor beta (ER-beta) signaling pathway - cell viability counter screen (AID 1259380; active = well fitted curve in the direction sought with a large enough effect in the repeat runs; an effect the other way counts as inactive or inconclusive; also: nearly all actives have a fitted effect of over 30% in size; also: potency is read from the fitted curve at half-maximal effect)
# Summary of the method: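 Cells used were ER-beta-UAS-bla HEK293T in medium with 2% charcoal-stripped FBS. They were treated for 16 hr at 37C. Viability came from CellTiter-Glo luminescence.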
# [5] = qHTS assay to identify small molecule antagonists of the estrogen receptor beta (ER-beta) signaling pathway - cell viability counter screen (AID 1259382; active = well fitted curve in the direction sought with a large enough effect in the repeat runs; an effect the other way counts as inactive or inconclusive; also: nearly all actives have a fitted effect of over 55% in size; also: potency is read from the fitted curve at half-maximal effect; as to activity change, negative = cytotoxicity: series mostly up to about 92 µM)
# Summary of the method: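 Agonist-stimulated (1nM E2) ER-beta-UAS-bla HEK293T cells are incubated with library compounds for 16 hr at 37C. Cell viability is then assessed in the reporter-assay wells by adding CellTiter-Glo and reading luminescence after 30 min.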
# [6] = target: Estrogen receptor (Homo sapiens) (UniProt P03372); assay: qHTS assay to identify small molecule agonists of the estrogen receptor alpha (ER-alpha) signaling pathway in the presence of an antagonist (AID 1259383); also: nearly all actives have a fitted effect of over 15% in size; also: potency is read from the fitted curve at half-maximal effect; as to activation: top concentration of the series differs between compounds
# Summary of the method: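 Using VM7Luc4E2 cells seeded 24hr before treatment, antagonist ICI-182,780 (10.0nM final) was added, followed by compounds at 15 concentrations. Plates incubated 22hr; ONE-Glo luminescence quantified reporter activity.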
# [7] = qHTS assay to identify small molecule agonists or antagonists of the thyroid stimulating hormone receptor (TSHR) signaling pathway - wild type cell line counter screen (AID 1259384)
# Summary of the method: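 Wild-type Hek293 cells, 800/well, 18 h at 37C, then compound with Ro20-1724 for 30 min RT. cAMP by HTRF (cAMP-d2/anti-cAMP cryptate), 1 h RT, fluorescence read. 15 concentrations, triplicates.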
# [8] = target: Estrogen receptor beta (Homo sapiens) (UniProt Q92731); assay: qHTS assay to identify small molecule antagonists of the estrogen receptor beta (ER-beta) signaling pathway (AID 1259378; active = well fitted inhibition curve with a large enough effect in the signal ratio in the repeat runs, not every such curve was filed as active; the % refers to the signal ratio)
# Summary of the method: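 ER-beta-UAS-bla HEK293T cells in 2% charcoal-stripped FBS medium treated with compound plus 1nM final 17-beta-estradiol for 16 hr at 37C. Beta-lactamase reporter read by FRET substrate fluorescence after 2 hours at room temperature.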
# [9] = target: Androgen receptor (Homo sapiens) (UniProt P10275); assay: qHTS assay to identify small molecule agonists of the androgen receptor (AR) signaling pathway in the presence of an antagonist (AID 1259381); also: nearly all actives have a fitted effect of over 15% in size
# Summary of the method: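 Using human MDA-kb2 cells with an MMTV promoter–luciferase construct (AR and GR response elements), agonist activity is scored under 3.0uM nilutamide (final) co-treatment; 16hr incubation, 37C, luminescence readout via ONE-Glo.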
# Chain of Estrogen receptor (Homo sapiens) (P03372 whole entry, looked up): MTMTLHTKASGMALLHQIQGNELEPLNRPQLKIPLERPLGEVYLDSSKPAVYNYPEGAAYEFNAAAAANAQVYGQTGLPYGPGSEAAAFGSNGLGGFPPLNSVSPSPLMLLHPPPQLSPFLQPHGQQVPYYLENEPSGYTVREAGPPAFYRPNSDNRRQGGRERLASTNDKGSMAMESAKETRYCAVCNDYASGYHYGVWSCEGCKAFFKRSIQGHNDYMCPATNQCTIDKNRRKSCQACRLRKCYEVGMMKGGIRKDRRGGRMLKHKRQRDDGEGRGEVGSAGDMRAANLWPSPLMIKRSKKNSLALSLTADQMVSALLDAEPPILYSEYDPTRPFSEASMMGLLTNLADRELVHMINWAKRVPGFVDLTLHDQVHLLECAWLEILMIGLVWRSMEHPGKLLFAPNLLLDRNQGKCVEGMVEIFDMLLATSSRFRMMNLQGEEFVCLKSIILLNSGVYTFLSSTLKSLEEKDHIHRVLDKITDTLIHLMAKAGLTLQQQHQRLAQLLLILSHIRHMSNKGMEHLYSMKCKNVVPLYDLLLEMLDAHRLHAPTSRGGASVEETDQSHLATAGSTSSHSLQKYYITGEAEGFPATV
# Chain of Androgen receptor (Homo sapiens) (P10275 whole entry, looked up): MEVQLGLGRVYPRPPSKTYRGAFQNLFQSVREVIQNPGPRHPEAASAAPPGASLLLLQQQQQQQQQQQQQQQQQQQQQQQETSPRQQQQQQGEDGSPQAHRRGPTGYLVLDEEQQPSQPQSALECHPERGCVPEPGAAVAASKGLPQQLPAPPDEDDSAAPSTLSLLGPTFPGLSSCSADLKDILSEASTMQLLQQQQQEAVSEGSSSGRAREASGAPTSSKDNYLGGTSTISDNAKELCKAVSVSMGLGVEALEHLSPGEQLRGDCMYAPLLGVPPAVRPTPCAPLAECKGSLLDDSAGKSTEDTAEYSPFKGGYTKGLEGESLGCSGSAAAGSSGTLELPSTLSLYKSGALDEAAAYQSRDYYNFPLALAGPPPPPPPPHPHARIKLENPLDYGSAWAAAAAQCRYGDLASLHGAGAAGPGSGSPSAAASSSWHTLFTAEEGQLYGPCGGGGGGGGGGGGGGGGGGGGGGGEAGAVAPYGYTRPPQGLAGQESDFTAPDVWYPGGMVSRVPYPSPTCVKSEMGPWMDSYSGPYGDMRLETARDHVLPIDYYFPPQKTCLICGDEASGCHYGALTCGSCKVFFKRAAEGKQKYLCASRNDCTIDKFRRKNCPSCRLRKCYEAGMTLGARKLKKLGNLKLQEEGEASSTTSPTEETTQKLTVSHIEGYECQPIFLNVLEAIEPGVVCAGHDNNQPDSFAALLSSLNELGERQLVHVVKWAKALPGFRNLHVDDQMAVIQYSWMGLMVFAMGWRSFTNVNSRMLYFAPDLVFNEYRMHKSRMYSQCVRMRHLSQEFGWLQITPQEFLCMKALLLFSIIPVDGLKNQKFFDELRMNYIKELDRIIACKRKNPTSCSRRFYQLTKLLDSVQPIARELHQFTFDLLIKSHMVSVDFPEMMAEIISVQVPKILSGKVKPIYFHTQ
# Chain of Estrogen receptor beta (Homo sapiens) (Q92731 whole entry, looked up): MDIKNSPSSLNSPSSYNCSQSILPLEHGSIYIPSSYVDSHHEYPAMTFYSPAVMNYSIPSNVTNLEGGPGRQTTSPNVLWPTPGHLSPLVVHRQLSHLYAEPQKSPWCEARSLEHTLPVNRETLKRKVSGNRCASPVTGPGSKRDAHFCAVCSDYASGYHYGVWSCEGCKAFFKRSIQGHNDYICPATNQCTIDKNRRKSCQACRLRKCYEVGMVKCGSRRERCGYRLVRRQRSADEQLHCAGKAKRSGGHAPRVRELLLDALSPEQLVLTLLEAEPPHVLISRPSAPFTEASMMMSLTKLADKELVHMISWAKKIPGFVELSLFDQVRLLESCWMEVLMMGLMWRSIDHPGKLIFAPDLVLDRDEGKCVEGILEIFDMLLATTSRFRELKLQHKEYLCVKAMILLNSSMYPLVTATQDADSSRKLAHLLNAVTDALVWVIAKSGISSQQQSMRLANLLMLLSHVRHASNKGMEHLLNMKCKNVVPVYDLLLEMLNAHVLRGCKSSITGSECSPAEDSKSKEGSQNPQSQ
smiles,measurement,setting,value
C=CC(=O)OCCCCCCCCCC,Potency,[1],inactive
same,Potency,[2],inactive
same,Potency,[3],inactive
same,Potency,[4],inactive
same,Potency,[5],inactive
same,Potency,[6],inactive
N#CCCCC(C#N)CCC#N (stereo unspecified),Potency,[1],inactive
same,Potency,[2],inactive
same,Potency,[3],inactive
same,Potency,[4],inactive
same,Potency,[5],inactive
same,Potency,[6],inactive
same,outcome,[7],inactive
COC(=O)/C=C/C(C)=C\C=C\C(C)=C\C=C\C=C(C)\C=C\C=C(C)\C=C\C(=O)O,Potency,[1],inactive
same,Potency,[2],inactive
same,Potency,[8],inactive
same,Potency,[4],inactive
same,Potency,[9],inactive
same,Potency,[5],inactive
same,Potency,[6],inactive
same,outcome,[7],inactive
CC(=O)c1cccnc1,Potency,[1],inactive
same,Potency,[2],inactive
same,Potency,[8],inactive
same,Potency,[3],inactive
same,Potency,[5],inactive
same,Potency,[6],inactive
CNc1ccccc1,Potency,[1],inactive
same,Potency,[2],inactive
same,Potency,[3],inactive
same,Potency,[4],inactive
same,Potency,[5],inactive
same,Potency,[6],inactive
CC(CN=Cc1ccccc1O)N=Cc1ccccc1O (stereo unspecified),Potency,[1],inactive
same,Potency,[2],inactive
same,Potency,[8],inactive
same,Potency,[3],inactive
same,Potency,[5],inactive
same,outcome,[7],inactive
c1ccc(-c2ccc(-c3ccccc3)cc2)cc1,activity change,[1],"4.66% [at 18.9 µM, hits give high values]"
same,"activity change, negative = inhibition",[2],32.6% [at 19 µM]
same,"activity change, negative = cytotoxicity",[3],-0.211% [at 19 µM]
same,"activity change, negative = cytotoxicity",[4],0.175% [at 19 µM]
same,"activity change, negative = cytotoxicity",[5],-1.89% [at 19 µM]
same,Potency,[6],0.629 µM (active)
CCCC(=O)OCCC(C)C,Potency,[1],inactive
same,Potency,[2],inactive
same,Potency,[3],inactive
same,Potency,[4],inactive
same,Potency,[9],inactive
same,Potency,[5],inactive
same,Potency,[6],inactive
same,outcome,[7],inactive
O=C(O)c1cccc(C(=O)O)c1C(=O)O,Potency,[1],inactive
same,Potency,[2],inactive
same,Potency,[3],inactive
same,Potency,[4],13.8 µM (active)
same,Potency,[9],inactive
same,Potency,[6],inactive
same,outcome,[7],inactive
O=C(Cl)c1ccc(F)c(Cl)c1,Potency,[1],inactive
same,Potency,[2],inactive
same,Potency,[3],inactive
same,Potency,[4],inactive
same,Potency,[5],inactive
same,Potency,[6],0.864 µM (active)
C=Cc1ccc(C=C)cc1,Potency,[1],inactive
same,Potency,[2],inactive
same,Potency,[8],inactive
same,Potency,[3],inactive
same,Potency,[5],inactive
same,Potency,[6],inactive
same,outcome,[7],inactive
O=[N+]([O-])c1ccc(Cl)cc1Cl,Potency,[1],inactive
same,Potency,[2],inactive
same,Potency,[3],inactive
same,Potency,[4],inactive
same,Potency,[5],inactive
CC(CCl)OC(C)CCl (stereo unspecified),Potency,[1],inactive
same,Potency,[2],inactive
same,Potency,[8],inactive
same,Potency,[3],inactive
same,Potency,[5],inactive
same,Potency,[6],inactive
same,outcome,[7],inactive
O=C(O)c1ccc2c(c1)nc(C(=O)NC1CCN(C3CC3)CC1)n2Cc1cc(-c2ccc(Cl)s2)on1,activity change,[1],"-5.1% [at 18.9 µM, hits give high values]"
same,"activity change, negative = inhibition",[2],-2.6% [at 19 µM]
same,"activity, negative = inhibition",[8],18.6% [at 19 µM]
same,"activity change, negative = cytotoxicity",[3],2.61% [at 19 µM]
same,"activity change, negative = cytotoxicity",[5],-12.8% [at 19 µM]
same,activation,[6],1.43% [at 19 µM]
same,cAMP activity change,[7],1.96% [at 18.9 µM]
O=C(C1CCCCC1)N1CC(=O)N2CCCc3ccccc3C2C1 (stereo unspecified),Potency,[1],inactive
same,Potency,[2],inactive
same,Potency,[3],inactive
same,Potency,[4],inactive
same,Potency,[9],inactive
same,Potency,[5],inactive
same,Potency,[6],inactive
same,outcome,[7],inactive
CC[C@H](NC(C)C)[C@H](O)c1ccc(O)c2[nH]c(=O)ccc12,Potency,[1],inactive
same,Potency,[2],inactive
same,Potency,[3],inactive
same,Potency,[4],inactive
same,Potency,[9],inactive
same,Potency,[5],inactive
same,Potency,[6],inactive
CC(C)C/C=C(\C=O)c1ccccc1,Potency,[1],inactive
same,Potency,[2],inactive
same,Potency,[3],inactive
same,Potency,[4],inactive
same,Potency,[5],inactive
same,Potency,[6],inactive
same,outcome,[7],inactive
CC(C)(C)N,Potency,[1],inactive
same,Potency,[2],inactive
same,Potency,[3],inactive
same,Potency,[4],inactive
same,Potency,[5],inactive
same,Potency,[6],inactive
same,outcome,[7],inactive
COc1ccnc2c1CCCCC2S(=O)c1nc2ccccc2[nH]1 (stereo unspecified),Potency,[1],inactive
same,Potency,[2],inactive
same,Potency,[8],inactive
same,Potency,[3],inactive
same,Potency,[5],inactive
same,Potency,[6],inactive
same,outcome,[7],inactive
CCCCOC(=O)CC#N,Potency,[1],inactive
same,Potency,[2],32.1 µM (active)
same,Potency,[3],inactive
same,Potency,[4],inactive
same,Potency,[5],inactive
same,Potency,[6],inactive
same,outcome,[7],inactive
CC(C)CCCCCOC(=O)CS,Potency,[1],inactive
same,Potency,[2],inactive
same,Potency,[3],inactive
same,Potency,[4],inactive
same,Potency,[5],inactive
same,Potency,[6],inactive
same,outcome,[7],inactive
CC(C)(C(=O)O)c1ccc(C(O)CCCN2CCC(C(O)(c3ccccc3)c3ccccc3)CC2)cc1 (stereo unspecified),Potency,[1],inactive
same,Potency,[2],inactive
same,Potency,[8],inactive
same,Potency,[3],inactive
same,Potency,[5],inactive
same,Potency,[6],inactive
same,outcome,[7],inactive
CC(C)CC(C)(C)C,Potency,[1],inactive
same,Potency,[2],inactive
same,Potency,[3],inactive
same,Potency,[4],35.7 µM (active)
same,Potency,[5],31.8 µM (active)
same,Potency,[6],inactive
same,outcome,[7],inactive
CC(C)=CCCC(C)C=O (stereo unspecified),Potency,[1],inactive
same,Potency,[2],inactive
same,Potency,[8],inactive
same,Potency,[3],inactive
same,Potency,[5],inactive
same,Potency,[6],inactive
same,outcome,[7],inactive
CCCCC(CC)COCCC#N (stereo unspecified),Potency,[1],inactive
same,Potency,[2],inactive
same,Potency,[3],inactive
same,Potency,[4],inactive
same,Potency,[5],inactive
CC(=O)OCC(=O)[C@@]1(O)CC[C@H]2[C@@H]3CCC4=CC(=O)C=C[C@]4(C)[C@@]3(F)[C@@H](O)C[C@@]21C,Potency,[1],inactive
same,Potency,[2],inactive
same,Potency,[8],inactive
same,Potency,[3],inactive
same,Potency,[5],inactive
same,outcome,[7],inactive
CC(COc1ccccc1)NC(C)C(O)c1ccc(O)cc1 (stereo unspecified),Potency,[1],inactive
same,Potency,[2],inactive
same,Potency,[3],inactive
same,Potency,[4],inactive
same,Potency,[5],inactive
same,Potency,[6],inactive
same,outcome,[7],inactive
Cc1ccc(NC=O)c(C)c1,Potency,[1],inactive
same,Potency,[2],inactive
same,Potency,[3],inactive
same,Potency,[4],inactive
same,Potency,[5],inactive
same,Potency,[6],inactive
same,outcome,[7],inactive
CC(C)C[C@H](NC(=O)[C@H](Cc1ccccc1)NC(=O)c1cnccn1)B(O)O,Potency,[1],inactive
same,Potency,[2],inactive
same,Potency,[3],0.0473 µM (active)
same,Potency,[4],4.22 µM (active)
same,Potency,[6],inactive
same,outcome,[7],inactive
CCc1ccc2c(c1)C(=O)c1ccccc1C2=O,Potency,[1],6.86 µM (active)
same,Potency,[2],inactive
same,Potency,[3],inactive
same,Potency,[5],inactive
same,Potency,[6],2.43 µM (active)
O=S(=O)(O)c1cc(Cl)c(Cl)cc1Cl,Potency,[1],inactive
same,Potency,[2],inactive
same,Potency,[3],inactive
same,Potency,[9],inactive
same,Potency,[6],inactive
same,outcome,[7],inactive
Cc1cc(SC2=C(O)C[C@@](CCc3ccc(N)cc3)(C(C)C)OC2=O)c(C(C)(C)C)cc1CO,Potency,[1],inactive
same,Potency,[2],inactive
same,Potency,[3],inactive
same,Potency,[9],inactive
same,Potency,[5],inactive
same,outcome,[7],inactive
